Results taken from PubChem BioAssay (NCI).
About 83,000 compounds went through this panel and 20% of them were active in at least one assay; those are over-represented in the sample as a whole.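 96-well plates, one dose, 48 hours. Percent growth reported; active if below 10.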 Active and inactive are the calls of the source.

What follows are molecules tested on UO-31 renal (assay: NCI-60 one-dose screen, 48 h (100 = growth as untreated, 0 = no growth, -100 = all killed)). Conditions: 10 µM unless noted.
For CC(C)=CCC[C@](C)(O)[C@H]1CC[C@]2(C)[C@@H]1CC[C@@H]1[C@@]3(C)CC[C@H](N)C(C)(C)[C@@H]3CC[C@]12C, the growth was 77.1% (inactive). Cc1cc2nc(C(Cl)Cl)nc(-c3ccc(S(=O)(=O)N(C)C)cc3)n2n1 was tested, and the growth was 65.7% (inactive). CCCCCCNC(=O)Oc1ccc(/C(=C(/C)c2ccc(OC)cc2)c2ccc(OCCN3CCCCCC3)cc2)cc1 was tested, and the growth was 6.69% (active). In the case of Cc1nc(/N=C(N)/N=C(\N)c2cccc(Br)c2)sc1C, the growth is reported as 52.5% (inactive). With O=c1nc(Nc2ccc([N+](=O)[O-])cc2O)sc2ccccc12 the growth was 35.8% (inactive). For C#CCOc1ccc(-c2csc(NC(=O)C=C)n2)cc1NS(=O)(=O)c1cccc2c(N(C)C)cccc12, the growth was 21.9% (inactive). COc1ccc(C2CC(c3cccc(OCCCCOc4cccc(C5=NOC(c6ccc(OC)cc6)C5)c4)c3)=NO2)cc1 (stereo not given) was tested, and the growth was 79% (inactive). In the case of Cc1ccc(OCc2occc2C(=O)N2CCOCC2)cc1, the growth is reported as 90.9% (inactive). In the case of O=S(=O)(NCCCNc1nccc(-c2[nH]c(-c3ccccc3)nc2-c2ccc(F)c(O)c2)n1)c1cccc2ccccc12, the growth is reported as 75.2% (inactive). With CCc1cc(OC(=O)N2CCC(N3CCCCC3)CC2)ccc1Nc1cc(-c2ccc(-n3cccn3)cc2)[nH]n1 the growth was 46% (inactive). For O=C(COc1ccc(/C=C2\C(=O)Nc3ccc(F)cc32)cc1)Nc1ccccc1, the growth was 85.4% (inactive). In the case of CC1=C(C)C(=O)C(Nc2cccc(C(=O)OC(C)(C)C)c2)=CC1=O, the growth is reported as 66.4% (inactive). In the case of Cn1cc(-c2nnc(N)nc2-c2c[nH]c3ccc(F)cc23)c2cc(Br)ccc21, the growth is reported as 41.3% (inactive). In the case of Cn1c(SCC(=O)c2ccc(F)cc2)nc2ccccc2c1=O, the growth is reported as 74.2% (inactive). For CN1CCN(c2ccc(Nc3nc(NCCCNS(=O)(=O)c4cccc5ccccc45)c4sccc4n3)cc2)CC1, the growth was -51.1% (active). In the case of CCCCCC[n+]1ccc(SCC(=O)n2ccc3ccccc32)c2ccccc21, the growth is reported as 68.6% (inactive). For COc1ccc(-c2cc(-c3ccc(N(C)C)cc3)n3c(n2)nc2ccccc23)cc1, the growth was 35.2% (inactive). For CC(=O)N(O)CCCCCNC(=O)CCC(=O)N(O)CCCCCNC(=O)CCC(=O)N(O)CCCCCN(CCCCCCCCCC[P+](c1ccccc1)(c1ccccc1)c1ccccc1)CCCCCCCCCC[P+](c1ccccc1)(c1ccccc1)c1ccccc1, the growth was 52.3% (inactive). CC1=C(C)C(=O)C(Nc2ccc3c(c2)OCCO3)=C(Br)C1=O was tested, and the growth was 95.8% (inactive). In the case of COc1ccc2c(c1)C=CC1(O2)Oc2ccc(OC)cc2C=C1C (stereo not given), the growth is reported as 44.9% (inactive). In the case of C/C(=C(\c1ccc(O)cc1)c1ccc(OCCN2CCCCCC2)cc1)c1ccc(Cl)cc1, the growth is reported as -93.3% (active). Brc1cccc(-c2cc(-c3ccc4c(c3)OC=CO4)[nH]n2)c1 was tested, and the growth was 50.4% (inactive). For COc1ccc(C(C)=C(c2ccc(OCCN(C)C)cc2)c2ccc(OCCN(C)C)cc2)cc1, the growth was -59.4% (active). With NS(=O)(=O)c1ccc(Nc2nc(N/N=C/c3ccc4c(c3)OCO4)nc(Nc3ccccc3)n2)cc1 the growth was 76.8% (inactive). For COc1ccc(C2c3[nH]c4ccc(Cl)cc4c3CCN2c2oc(CO)nc2C#N)cc1 (stereo not given), the growth was 54% (inactive). CCc1cc2c(cc1Cl)nc1c(=O)[nH]c(=O)nc-1n2CCOCC(C)C was tested, and the growth was 57.1% (inactive). COc1ccc(-c2c3c(cn2Cc2cccc(OC)c2)-c2oncc2CCC3)cc1 was tested, and the growth was 81% (inactive). With COc1ccc(/C(=N\NC(N)=S)c2ccc(Cl)cc2)cc1OC the growth was 34.5% (inactive). For O=C(CSc1nnc(-c2ccc(Cl)cc2)n1-c1ccccc1)Nc1ccccc1Cl, the growth was 34.2% (inactive). With COc1ccc(-c2c(C(N)=O)c(N)n(Cc3nc4ccccc4[nH]3)c(=O)c2C#N)c(OC)c1 the growth was 68% (inactive). With COc1ccc(-c2cnc(NC(=O)CCCCCCNC(=O)C(O)(O)C(F)(F)F)s2)cc1 the growth was -27.4% (active). In the case of C#C[C@]1(O)CC[C@H]2[C@@H]3CC=C4c5sc(Nc6cc(C)cc(C)c6)nc5CC[C@]4(C)[C@H]3CC[C@@]21C, the growth is reported as 8.23% (active). In the case of COC(=O)CNC(=O)c1cccc(-c2cc(=O)c3c(OC)c(OC)c(OC)cc3o2)c1, the growth is reported as 86.1% (inactive). For CCC1=Cc2c(OC)cccc2OC12C=Cc1c(OC)cccc1O2 (stereo not given), the growth was 39.8% (inactive). In the case of Cc1ccc2c(n1)C(=O)C(Cl)=C(Nc1ccc(C#N)cc1)C2=O, the growth is reported as 16.2% (inactive).
